Laboratory results as given in PubChem BioAssay.
Unmarked numbers belong to inactive results. For some assays here: Results with a measured potency or affinity are listed apart. Calls of active or inactive are those of the source. Unless noted, the rule behind the calls is not given here.

How the values were obtained:
[1] = antimalarial activity against Dd2 strain (AID 2302;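 active = growth inhibition above 50% at the single 2 µM test dose, taken to imply half-maximal potency below 2 µM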;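 note: 0% = DMSO untreated growth and 100% = chloroquine plus artemisinin killed control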); conditions: P. falciparum Dd2 in RBCs, LDH growth readout, 72 h; at 2 µM; hits give high values
[2] = human hepatoma cell viability loss – ATP luminescence, cytotoxicity control for P. falciparum antimalarial project, primary screen (AID 2303;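 active = inhibition above 50%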;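 note: 0% = DMSO wells and 100% = digitonin-killed cells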); conditions: HepG2 viability, 24-48 h, at 10 µM, hits give high values
[3] = molecular target: L-lactate dehydrogenase (Plasmodium falciparum (isolate CDC / Honduras)) (UniProt Q27743); assay: PfLDH activity inhibition – cell lysate, 3D7 strain, counter-screen for P. falciparum growth inhibition project (AID 2304);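 note: 0% = vehicle and 100% = reference inhibitor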; conditions: P. falciparum 3D7 crude extract, LDH APAD/NBT absorbance; at 2 µM; hits give high values
[4] = inhibition of 3D7 malaria parasite growth – strain 3D7 (AID 2306);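 note: 0% = DMSO wells and 100% = chloroquine plus artemisinin control wells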; conditions: P. falciparum 3D7 erythrocytic growth, LDH absorbance, 72 h; at 2 µM; hits give high values
[5] = molecular target: Calcium-dependent protein kinase 1 (Plasmodium falciparum (isolate 3D7)) (UniProt P62344); assay: PfCDPK1 kinase inhibitors, biochemical, TCAMS library (AID 1159585; cut-off not given, nearly all actives have IC50 up to about 0.98 µM;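 note: inhibitors leave more ATP so luminescence rises with inhibition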); conditions: recombinant PfCDPK1, Kinase-Glo ATP depletion luminescence
[6] = molecular target: Plasmodium falciparum protein kinase 6 (PK6, PF3D7_1337100) (UniProt Q8IDW1); assay: PfPK6 kinase inhibitors, biochemical, TCAMS library (AID 1159586); conditions: recombinant PfPK6, Kinase-Glo ATP depletion luminescence
[7] = molecular target: Protein kinase 7 (PK7), Plasmodium falciparum 3D7 (PF3D7_0213400) (UniProt Q7YTF7); assay: inhibition of Plasmodium PK7 catalytic activity – biochemical, TCAMS antimalarial set, Kinase-Glo luminescence (AID 1159587); conditions: recombinant PfPK7, Kinase-Glo ATP depletion luminescence
[8] = molecular target: Calcium-dependent protein kinase 4 (Plasmodium falciparum (isolate 3D7)) (UniProt Q8IBS5); assay: PfCDPK4 kinase inhibitors, biochemical, TCAMS library (AID 1159588; cut-off not given, nearly all actives have IC50 up to about 0.91 µM); conditions: recombinant PfCDPK4, Kinase-Glo ATP depletion luminescence
Sequence of Calcium-dependent protein kinase 4 (Plasmodium falciparum (isolate 3D7)) (Q8IBS5 whole entry, looked up): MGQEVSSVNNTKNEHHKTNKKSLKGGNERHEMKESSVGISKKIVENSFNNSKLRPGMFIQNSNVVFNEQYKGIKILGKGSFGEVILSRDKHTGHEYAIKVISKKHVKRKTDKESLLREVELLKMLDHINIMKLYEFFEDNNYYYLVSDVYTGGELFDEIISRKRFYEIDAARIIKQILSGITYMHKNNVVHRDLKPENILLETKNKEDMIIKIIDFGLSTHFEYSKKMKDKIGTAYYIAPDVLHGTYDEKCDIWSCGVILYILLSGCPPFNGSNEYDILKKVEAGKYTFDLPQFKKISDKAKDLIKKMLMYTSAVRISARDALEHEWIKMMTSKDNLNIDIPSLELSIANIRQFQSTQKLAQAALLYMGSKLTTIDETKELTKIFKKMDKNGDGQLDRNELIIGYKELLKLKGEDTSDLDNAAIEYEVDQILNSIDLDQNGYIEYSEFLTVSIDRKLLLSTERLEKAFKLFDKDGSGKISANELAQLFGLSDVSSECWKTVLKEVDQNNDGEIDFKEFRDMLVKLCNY

Sequence of L-lactate dehydrogenase (Plasmodium falciparum (isolate CDC / Honduras)) (Q27743 whole entry, looked up): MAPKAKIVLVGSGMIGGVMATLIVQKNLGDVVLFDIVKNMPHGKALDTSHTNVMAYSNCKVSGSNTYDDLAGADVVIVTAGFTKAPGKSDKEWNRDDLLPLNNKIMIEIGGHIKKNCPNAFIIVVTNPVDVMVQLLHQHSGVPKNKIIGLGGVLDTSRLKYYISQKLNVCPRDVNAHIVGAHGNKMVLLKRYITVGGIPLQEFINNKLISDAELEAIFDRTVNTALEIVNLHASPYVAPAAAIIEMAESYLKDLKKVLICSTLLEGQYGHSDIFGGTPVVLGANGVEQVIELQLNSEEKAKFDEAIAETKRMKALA
Sequence of Protein kinase 7 (PK7), Plasmodium falciparum 3D7 (PF3D7_0213400) (Q7YTF7 1-343): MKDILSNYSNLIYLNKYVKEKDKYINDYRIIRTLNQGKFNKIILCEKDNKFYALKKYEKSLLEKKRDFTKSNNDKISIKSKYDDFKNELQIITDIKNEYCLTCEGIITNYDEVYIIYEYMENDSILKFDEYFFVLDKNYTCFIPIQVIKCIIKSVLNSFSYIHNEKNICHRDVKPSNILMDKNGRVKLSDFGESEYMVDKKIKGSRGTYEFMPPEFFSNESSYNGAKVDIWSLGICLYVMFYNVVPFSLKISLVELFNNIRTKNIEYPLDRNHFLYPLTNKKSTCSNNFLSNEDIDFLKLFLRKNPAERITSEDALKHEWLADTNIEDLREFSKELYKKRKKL
Sequence of Plasmodium falciparum protein kinase 6 (PK6, PF3D7_1337100) (Q8IDW1 1-305): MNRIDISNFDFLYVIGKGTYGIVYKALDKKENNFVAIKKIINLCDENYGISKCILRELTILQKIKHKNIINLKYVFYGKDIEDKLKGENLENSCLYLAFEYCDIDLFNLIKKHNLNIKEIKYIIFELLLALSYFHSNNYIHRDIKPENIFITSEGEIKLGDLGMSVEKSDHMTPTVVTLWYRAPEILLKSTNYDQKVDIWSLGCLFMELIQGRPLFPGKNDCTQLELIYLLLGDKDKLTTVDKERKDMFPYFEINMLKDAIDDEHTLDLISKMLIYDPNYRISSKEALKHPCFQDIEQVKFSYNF
Sequence of Calcium-dependent protein kinase 1 (Plasmodium falciparum (isolate 3D7)) (P62344 whole entry, looked up): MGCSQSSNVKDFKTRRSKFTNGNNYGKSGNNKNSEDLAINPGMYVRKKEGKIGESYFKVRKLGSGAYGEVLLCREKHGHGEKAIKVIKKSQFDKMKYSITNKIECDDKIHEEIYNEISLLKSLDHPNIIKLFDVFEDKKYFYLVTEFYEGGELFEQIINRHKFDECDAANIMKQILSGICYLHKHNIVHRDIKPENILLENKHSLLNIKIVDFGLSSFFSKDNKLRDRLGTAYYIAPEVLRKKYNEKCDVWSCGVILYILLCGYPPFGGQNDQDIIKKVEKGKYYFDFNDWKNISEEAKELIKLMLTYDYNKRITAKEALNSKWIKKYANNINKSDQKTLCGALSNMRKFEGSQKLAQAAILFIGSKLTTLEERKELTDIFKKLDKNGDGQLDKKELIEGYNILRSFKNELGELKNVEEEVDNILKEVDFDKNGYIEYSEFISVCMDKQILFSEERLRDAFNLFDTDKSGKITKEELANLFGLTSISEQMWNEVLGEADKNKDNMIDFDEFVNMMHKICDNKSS

Compound | growth inhibition [1] | inhibition [2] | inhibition [3] | growth inhibition [4] | outcome [5] | outcome [6] | outcome [7] | outcome [8]
Cc1ccccc1C1CCN(C2CCC(NC(=O)/C=C/c3cc(F)cc(F)c3)CC2)CC1 (stereo not given) | 33% | 53% (active) | 3% | 99% (active) | inactive | inactive | inactive | inactive
COc1ccc2nccc(N3CCN(CCNCc4ccc5c(n4)NC(=O)CS5)CC3)c2n1 | 67% (active) | 10% | 1% | 100% (active) | inactive | inactive | inactive | inactive
C(=Cc1nc2ccccc2s1)c1ccc2c(c1)OCCO2 | 96% (active) | 13% | 1% | 98% (active) | inactive | inactive | inactive | inactive
CC(C)(CNC(=O)/C=C/c1ccc(Cl)c(Cl)c1)CNc1cc(=O)c2ccccc2[nH]1 | 29% | -4% | 0% | 96% (active) | inactive | inactive | inactive | inactive
FC(F)(F)c1cccc(CCNc2nccc(NCc3ccc(Cl)cc3Cl)n2)c1 | 59% (active) | 8% | 1% | 97% (active) | inactive | inactive | inactive | inactive
NC(=O)c1cccc(C(=O)Nc2ccc(-c3cccc(-c4nc5ccc(F)cc5[nH]4)c3)cc2)c1 | 5% | 45% | -5% | 94% (active) | inactive | inactive | inactive | inactive
Cc1cc(C2CCN(CCCCNC(=O)c3ccc(NC(=O)c4ccc(Cl)cc4)cc3)CC2)c(C)cc1OCCN(C)C | 77% (active) | 18% | -1% | 100% (active) | inactive | inactive | inactive | inactive
OC(CNc1ccnc(Nc2cccc(Cl)c2)n1)c1ccccc1C(F)(F)F (stereo not given) | 36% | 40% | 0% | 95% (active) | inactive | inactive | inactive | inactive
CN1CCCN(Cc2cccc(-c3ccc(NC(=O)c4cccc(Cl)c4)cc3)c2)CC1 | 10% | 34% | -3% | 90% (active) | inactive | inactive | inactive | inactive
O=C(Cc1cnc[nH]1)Nc1cccc(-c2ccc(-c3nc4ccc(C(F)(F)F)cc4[nH]3)s2)c1 | 99% (active) | 5% | 3% | 101% (active) | inactive | inactive | inactive | inactive
CC(C)COc1ccc(Cl)cc1Cc1ccc(-c2nc3ccc(Br)cc3[nH]2)o1 | 75% (active) | 19% | -3% | 80% (active) | inactive | inactive | inactive | inactive
Cc1cc(N[C@@H](CC(C)C)C(=O)NCCc2ccccc2)nc(NCc2ccccc2C)n1 | 74% (active) | 17% | 0% | 93% (active) | inactive | inactive | inactive | inactive
COc1ccc2c(NN=Cc3cccc(F)c3)ccnc2c1 | 95% (active) | 49% | -5% | 101% (active) | inactive | inactive | inactive | inactive
CCN(CC)CCN(Cc1ccc(-c2ccc(C(F)(F)F)cc2)cc1)C(=O)Cn1c(CCc2cccc(F)c2F)cc(=O)c(C)c1C | 87% (active) | 35% | -4% | 97% (active) | inactive | inactive | inactive | inactive
Cc1cc(NC(=O)NCCN2CCC(NS(=O)(=O)c3cccc(Br)c3)C2)c2ccccc2n1 (stereo not given) | 58% (active) | 0% | -2% | 99% (active) | inactive | inactive | inactive | inactive
CCCCCCCCCCNCC(O)c1ccc(O)c(C(=O)OC)c1 (stereo not given) | 97% (active) | 3% | -7% | 97% (active) | inactive | inactive | inactive | inactive
COc1ccc2nccc(NN=Cc3ccc([N+](=O)[O-])cc3)c2c1 | 68% (active) | 9% | -2% | 100% (active) | inactive | inactive | inactive | inactive
O=S(=O)(NCCN1CCCC1)c1ccc(-c2ccc(CNCc3ccccc3)cc2)cc1F | 39% | 35% | 4% | 83% (active) | inactive | inactive | inactive | inactive
CN(CCS(C)(=O)=O)Cc1ccc(-c2ccc3ncnc(Nc4ccc(OCc5cccc(F)c5)c(Cl)c4)c3c2)o1 | 65% (active) | 25% | -1% | 101% (active) | inactive | inactive | inactive | inactive
CN1CCC(c2cc3c(cc2Br)CCN3C(=O)Nc2ccc(-c3ccncc3)c(Cl)c2)CC1 | -1% | 26% | -1% | 91% (active) | inactive | inactive | inactive | inactive

Compound | growth inhibition [1] | inhibition [2] | inhibition [3] | growth inhibition [4] | outcome [5] | outcome [6] | outcome [7] | outcome [8]
CN1CCC(N2CCN(Cc3ccc(-c4cccc(-c5nc6ccccc6[nH]5)c4)cc3)CC2)CC1 | 100% (active) | 48% | -1% | 99% (active) | inactive | inactive | inactive | inactive
Cc1ccc(O)c(CN2CCCC(COC(c3ccc(F)cc3)c3ccc(F)cc3)C2)c1 (stereo not given) | 98% (active) | 19% | 0% | 98% (active) | inactive | inactive | inactive | inactive
CC(C)(Cc1ccc(Cl)cc1)NCCCCCCNCCc1ccc(O)c(O)c1 | -7% | 45% | -8% | 90% (active) | inactive | inactive | inactive | inactive
CCC(=O)Nc1cc(=O)[nH]c2nc(-c3ccc(Cl)cc3)nn12 | 62% (active) | 3% | -11% | 84% (active) | inactive | inactive | inactive | inactive
CC1CCCCC1N(C)C1CCN(CCCNC(=O)C=Cc2ccc(Cl)cc2Cl)CC1 (stereo not given) | 59% (active) | 53% (active) | 4% | 101% (active) | inactive | inactive | inactive | inactive
CCNc1cc(C(=O)N[C@@H](Cc2ccccc2)[C@H](O)CNC2(C)CCCCC2)cc(N2CCCCS2(=O)=O)c1 | 98% (active) | 13% | 2% | 100% (active) | inactive | inactive | inactive | inactive
COc1ccc2nc(-c3ccccc3)cc(NN=Cc3ccncc3)c2c1 | 27% | 14% | -2% | 99% (active) | inactive | inactive | inactive | inactive
CC(CN(C)C)C(=O)Nc1cccc(-c2cccc(-c3nc4ccccc4[nH]3)c2)c1 (stereo not given) | 25% | 42% | -5% | 94% (active) | inactive | inactive | inactive | inactive
Cc1cc(Nc2cccc(C(F)(F)F)c2)nc2ccc(NC(=O)c3ccc(=O)[nH]c3)cc12 | 60% (active) | 21% | 0% | 101% (active) | inactive | inactive | inactive | inactive
O=C(N[C@@H](Cc1ccccc1)C(=O)NC1CCCCC1)c1ccc(O)c(-c2cccc(C(F)(F)F)c2)c1 | 36% | 11% | -2% | 96% (active) | inactive | inactive | inactive | inactive
COc1ccc(C2=C(Nc3ccc4oc5ccccc5c4c3)c3ccccc3C2=O)cc1 | 92% (active) | 9% | 5% | 93% (active) | inactive | inactive | inactive | inactive
NC1CCN(CCc2ccc(NS(=O)(=O)c3cccc4ccccc34)cc2)CC1 | 4% | 21% | 4% | 94% (active) | inactive | inactive | inactive | inactive
CCN1CCC(N(Cc2ccc(-c3ccc(C(F)(F)F)cc3)cc2)C(=O)Cn2c(SCc3cccc(F)c3F)cc(=O)c3ccccc32)C1 (stereo not given) | 91% (active) | 42% | 5% | 90% (active) | inactive | inactive | inactive | inactive
CCOC(=O)c1c(C)noc1Nc1cccc(C)c1C | -2% | 8% | 2% | 98% (active) | inactive | inactive | inactive | inactive
COc1ccc(CC(Cc2ccc(OC)cc2)NCC(O)c2cccc(Cl)c2)cc1 (stereo not given) | 98% (active) | 11% | -4% | 100% (active) | inactive | inactive | inactive | inactive
CC=CC1CCNC(C(O)c2ccnc3ccc(OC)cc23)C1 (stereo not given) | 1% | -2% | 3% | 91% (active) | inactive | inactive | inactive | inactive
CCCNC(=O)c1ccnc(-c2ccc(CNC3Cc4ccccc4C3)cc2)c1 | 21% | 24% | -3% | 92% (active) | inactive | inactive | inactive | inactive
NC(=O)c1cccc(Nc2nccc(Nc3ccc(Oc4cccc(Cl)c4)c(Cl)c3)n2)c1 | 12% | -3% | 1% | 93% (active) | inactive | inactive | inactive | inactive
c1cn(CCCNc2ncc(-c3ccsc3)c(-c3nccs3)n2)cn1 | 51% (active) | -11% | -4% | 94% (active) | inactive | inactive | inactive | inactive
CCC(C)OC(=O)C1=C(C)NC2=C(C(=O)CC(c3ccc(OC)c(OC)c3)C2)C1c1ccc(O)cc1 (stereo not given) | 97% (active) | 3% | 6% | 101% (active) | inactive | inactive | inactive | inactive
